Assay results from PubChem BioAssay (Tox21).
Activity calls are given as the source filed them. Calls follow the shape of the dose curve; as a rule, active = well fitted curve in the direction sought with a large enough effect in the repeat runs; inconclusive = weak or mixed curves; inactive = flat fitted curve, though single readings scatter.

Assay: qHTS assay to test for compound auto fluorescence at 590 nm (red) in HEK293 cell free culture (AID 720683)
Conditions: cell-free medium autofluorescence, Ex540/Em590 red; series mostly up to 91.3 µM
Method in brief: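 Cell-free wells of DMEM with 10% FBS received compound, and intrinsic fluorescence was read at excitation/emission 540/590 nm. Values expressed as equivalence to Rose Bengal sodium.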
% is scaled to controls: 0 for no effect and ±100 for the full control effect.

| SMILES | outcome | fluorescence, % of fluorescent control |
| --- | --- | --- |
| O=C(COCCOCCOCC(=O)Nc1c(I)cc(I)c(C(=O)O)c1I)Nc1c(I)cc(I)c(C(=O)O)c1I | inactive |  |
| C=C(C)C(=O)OC | inactive |  |
| CC1=CC[C@H](CC=O)C1(C)C | inactive |  |
| C=C(C)[C@@H]1CC[C@@H](C)C[C@@H]1O | inactive |  |
| COCCOCCOCCOC | inactive |  |
| COc1ccc(OC)c(NC(=O)CC(C)=O)c1 | inactive |  |
| CCCCC(=O)N(C)C | inactive |  |
| C1=C\CC/C=C\CC/1 | inactive |  |
| CCS(=O)(=O)CCn1c([N+](=O)[O-])cnc1C |  | -0.106% [at 18.6 µM] (inactive) |
| CC(Cl)COP(=O)(OCC(C)Cl)OCC(C)Cl (configuration not stated) | inactive |  |
| CCCCC(C)C(=O)O (configuration not stated) | inactive |  |
| CCCCC/C=C/CC(=O)OC | inactive |  |
| C=C(C)C(=O)OCCCCCCOC(=O)C(=C)C | inactive |  |
| NS(=O)(=O)c1ccc(Cl)c(S(N)(=O)=O)c1 | inactive |  |
| CC(C)SCc1ccco1 | inactive |  |
| F[Si-2](F)(F)(F)(F)F | inactive |  |
| CCC(O)C(C)(C)C (configuration not stated) | inactive |  |
| Cc1ccccc1OCC1CO1 (configuration not stated) | inactive |  |

| SMILES | outcome | fluorescence, % of fluorescent control |
| --- | --- | --- |
| Cc1nc(C)nc(N2C[C@@H](C)N(c3ccnc([C@@H](C)O)n3)[C@@H](C)C2)n1 | inactive |  |
| CC(=O)OC(C)c1ccccc1 (configuration not stated) | inactive |  |
| O=C(O)c1ccccc1C(=O)OCc1ccccc1 | inactive |  |
| C=COCCOCCOC=C | inactive |  |
| CCCCCCCCOC(C)=O | inactive |  |
| CCN(Cc1cccc(S(=O)(=O)O)c1)c1ccccc1 | inactive |  |
| O=C(CN1CCN(Cc2ccc3c(c2)OCO3)CC1)N1c2ccccc2Sc2ccccc21 | inactive |  |
| CC(=O)N(CC(O)CO)c1c(I)c(C(=O)NCC(O)CO)c(I)c(C(=O)NCC(O)CO)c1I (configuration not stated) | inactive |  |
| CC1=NN(c2ccc(S(=O)(=O)O)cc2)C(=O)C1N=Nc1ccccc1 (configuration not stated) | inactive |  |
| C=CCOCC(CO)(COCC=C)COCC=C | inactive |  |
| C=C[Si](C)(C)O[Si](C)(C)C=C | inactive |  |
| CCCCC[Si](OCC)(OCC)OCC | inactive |  |
| O=C(O)c1ccccc1C(=O)Nc1ccc(S(=O)(=O)Nc2nccs2)cc1 | inactive |  |
| Nc1cc(S(=O)(=O)O)ccc1S(=O)(=O)O | inactive |  |
| O=CN1CCOCC1 | inactive |  |
| CCCCOC(=O)C(C)OC(=O)CCC (configuration not stated) | inactive |  |
| CC(=O)OC(C(=O)c1ccccc1)c1ccccc1 (configuration not stated) | inactive |  |

Assay: qHTS assay to test for compound auto fluorescence at 590 nm (red) in HepG2 cell free culture (AID 720684)
Conditions: cell-free medium autofluorescence, red 540/590 nm; series mostly up to 91.3 µM
Method in brief: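 Rose Bengal sodium served as the reference for red signal. Test compounds were dispensed into serum-containing MEM (10% FBS) without cells, and plates were read at 540/590 nm.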

| SMILES | outcome | fluorescence, % of Rose Bengal |
| --- | --- | --- |
| O=C(COCCOCCOCC(=O)Nc1c(I)cc(I)c(C(=O)O)c1I)Nc1c(I)cc(I)c(C(=O)O)c1I | inactive |  |
| C=C(C)C(=O)OC | inactive |  |
| CC1=CC[C@H](CC=O)C1(C)C | inactive |  |
| C=C(C)[C@@H]1CC[C@@H](C)C[C@@H]1O | inactive |  |
| COCCOCCOCCOC | inactive |  |
| COc1ccc(OC)c(NC(=O)CC(C)=O)c1 | inactive |  |
| CCCCC(=O)N(C)C | inactive |  |
| C1=C\CC/C=C\CC/1 | inactive |  |
| CCS(=O)(=O)CCn1c([N+](=O)[O-])cnc1C |  | 0.0121% [at 18.6 µM] (inactive) |
| CC(Cl)COP(=O)(OCC(C)Cl)OCC(C)Cl (configuration not stated) | inactive |  |
| CCCCC(C)C(=O)O (configuration not stated) | inactive |  |
| CCCCC/C=C/CC(=O)OC | inactive |  |
| C=C(C)C(=O)OCCCCCCOC(=O)C(=C)C | inactive |  |
| NS(=O)(=O)c1ccc(Cl)c(S(N)(=O)=O)c1 | inactive |  |
| CC(C)SCc1ccco1 | inactive |  |
| F[Si-2](F)(F)(F)(F)F | inactive |  |
| CCC(O)C(C)(C)C (configuration not stated) | inactive |  |
| Cc1ccccc1OCC1CO1 (configuration not stated) | inactive |  |

| SMILES | outcome | fluorescence, % of Rose Bengal |
| --- | --- | --- |
| Cc1nc(C)nc(N2C[C@@H](C)N(c3ccnc([C@@H](C)O)n3)[C@@H](C)C2)n1 | inactive |  |
| CC(=O)OC(C)c1ccccc1 (configuration not stated) | inactive |  |
| O=C(O)c1ccccc1C(=O)OCc1ccccc1 | inactive |  |
| C=COCCOCCOC=C | inactive |  |
| CCCCCCCCOC(C)=O | inactive |  |
| CCN(Cc1cccc(S(=O)(=O)O)c1)c1ccccc1 | inactive |  |
| O=C(CN1CCN(Cc2ccc3c(c2)OCO3)CC1)N1c2ccccc2Sc2ccccc21 | inactive |  |
| CC(=O)N(CC(O)CO)c1c(I)c(C(=O)NCC(O)CO)c(I)c(C(=O)NCC(O)CO)c1I (configuration not stated) | inactive |  |
| CC1=NN(c2ccc(S(=O)(=O)O)cc2)C(=O)C1N=Nc1ccccc1 (configuration not stated) | inactive |  |
| C=CCOCC(CO)(COCC=C)COCC=C | inactive |  |
| C=C[Si](C)(C)O[Si](C)(C)C=C | inactive |  |
| CCCCC[Si](OCC)(OCC)OCC | inactive |  |
| O=C(O)c1ccccc1C(=O)Nc1ccc(S(=O)(=O)Nc2nccs2)cc1 | inactive |  |
| Nc1cc(S(=O)(=O)O)ccc1S(=O)(=O)O | inactive |  |
| O=CN1CCOCC1 | inactive |  |
| CCCCOC(=O)C(C)OC(=O)CCC (configuration not stated) | inactive |  |
| CC(=O)OC(C(=O)c1ccccc1)c1ccccc1 (configuration not stated) | inactive |  |

Assay: qHTS assay to test for compound auto fluorescence at 460 nm (blue) in HepG2 cell free culture (AID 720685)
Conditions: Cell-free culture medium, blue autofluorescence 405/460 nm; series mostly up to 91.3 µM
Method in brief: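 Cell-free plates of MEM plus 10% FBS received 23 nL compound or DMSO vehicle; blue-channel (405/460 nm) intensity scored against triamterene as reference fluorophore.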

| SMILES | outcome | fluorescence, % of fluorescent control |
| --- | --- | --- |
| O=C(COCCOCCOCC(=O)Nc1c(I)cc(I)c(C(=O)O)c1I)Nc1c(I)cc(I)c(C(=O)O)c1I | inactive |  |
| C=C(C)C(=O)OC | inactive |  |
| CC1=CC[C@H](CC=O)C1(C)C | inactive |  |
| C=C(C)[C@@H]1CC[C@@H](C)C[C@@H]1O | inactive |  |
| COCCOCCOCCOC | inactive |  |
| COc1ccc(OC)c(NC(=O)CC(C)=O)c1 | inactive |  |
| CCCCC(=O)N(C)C | inactive |  |
| C1=C\CC/C=C\CC/1 | inactive |  |
| CCS(=O)(=O)CCn1c([N+](=O)[O-])cnc1C |  | 0.0838% [at 18.6 µM] (inactive) |
| CC(Cl)COP(=O)(OCC(C)Cl)OCC(C)Cl (configuration not stated) | inactive |  |
| CCCCC(C)C(=O)O (configuration not stated) | inactive |  |
| CCCCC/C=C/CC(=O)OC | inactive |  |
| C=C(C)C(=O)OCCCCCCOC(=O)C(=C)C | inactive |  |
| NS(=O)(=O)c1ccc(Cl)c(S(N)(=O)=O)c1 | inactive |  |
| CC(C)SCc1ccco1 | inactive |  |
| Cc1nc(C)nc(N2C[C@@H](C)N(c3ccnc([C@@H](C)O)n3)[C@@H](C)C2)n1 | inactive |  |

| SMILES | outcome | fluorescence, % of fluorescent control |
| --- | --- | --- |
| CC(=O)OC(C)c1ccccc1 (configuration not stated) | inactive |  |
| O=C(O)c1ccccc1C(=O)OCc1ccccc1 | inactive |  |
| C=COCCOCCOC=C | inactive |  |
| CCCCCCCCOC(C)=O | inactive |  |
| CCN(Cc1cccc(S(=O)(=O)O)c1)c1ccccc1 | inactive |  |
| O=C(CN1CCN(Cc2ccc3c(c2)OCO3)CC1)N1c2ccccc2Sc2ccccc21 | inactive |  |
| CC(=O)N(CC(O)CO)c1c(I)c(C(=O)NCC(O)CO)c(I)c(C(=O)NCC(O)CO)c1I (configuration not stated) | inactive |  |
| CC1=NN(c2ccc(S(=O)(=O)O)cc2)C(=O)C1N=Nc1ccccc1 (configuration not stated) | inactive |  |
| C=CCOCC(CO)(COCC=C)COCC=C | inactive |  |
| C=C[Si](C)(C)O[Si](C)(C)C=C | inactive |  |
| CCCCC[Si](OCC)(OCC)OCC | inactive |  |
| O=C(O)c1ccccc1C(=O)Nc1ccc(S(=O)(=O)Nc2nccs2)cc1 | inactive |  |
| Nc1cc(S(=O)(=O)O)ccc1S(=O)(=O)O | inactive |  |
| O=CN1CCOCC1 | inactive |  |
| CCCCOC(=O)C(C)OC(=O)CCC (configuration not stated) | inactive |  |
| CC(=O)OC(C(=O)c1ccccc1)c1ccccc1 (configuration not stated) | inactive |  |
